PubChem BioAssay AID652072 (Broad Institute, 2013)
Results filed as inconclusive are left out. Calls of active or inactive are those of the source. How the calls were made is not given here.

Test: apoptosis induction over several timepoints, melanoma line – cell-based, LOX IMVI, luminescence, multiple timepoints, dry powder, mechanism study for HRAS target identification, dose response (AID 652072)
Details: caspase 3/7 luminescence; series mostly up to 35 µM

Q: Which outcome does the source give for C#CCCCC(=O)NCCOCCOCCOc1ccc(N(C(=O)CCl)C(C(=O)NCCc2ccccc2)c2cccs2)cc1Cl (centres undefined) here?
A: inactive

Q: For CCC(=O)N(c1ccc(OC)c(Cl)c1)C(C(=O)NCCc1ccccc1)c1cccs1 (centres undefined), which outcome is on record?
A: inactive

Q: For Cc1onc(C(=O)N2CCN(C(c3ccc(Cl)cc3)c3ccc(Cl)cc3)CC2)c1[N+](=O)[O-], which outcome is on record?
A: inactive

Q: With Cc1onc(C(=O)N2CCN(C(c3ccc(Cl)cc3)c3ccc(OCCOCCOCCNC(=O)OC(C)(C)C)cc3)CC2)c1[N+](=O)[O-] (centres undefined) as the molecule, how does the outcome read?
A: inactive
